Measured potencies and affinities stand elsewhere. Calls of active or inactive are those of the source. No rule for the calls is given here.

For 38 compounds, outcome results are on record in PubChem BioAssay AID743343 (Broad Institute, 2014).

The assay concerns Drosophila melanogaster bursicon receptor LGR2 (rickets). The experiment in a line: LGR2 antagonists, dose response, cell-based, HEK293, CRE-luciferase reporter, cherry pick, set 2 (AID 743343). Particulars: bursicon-induced cAMP antagonist; series mostly up to 35 µM.
With `COc1ccccc1CCn1cnc(-c2ccccc2OC)c1C(C)C`, the compound was called inactive.
As for `COc1ccccc1C=NNC(=O)c1ccncc1`, the entry is “inactive”; as for `CC[C@H](CO)Oc1cc(NCc2ccc(Cl)c(Cl)c2)c2ncn(C(C)C)c2c1`, “inactive”.
Turning to `CCOC(=O)Nc1ccc(N2CCOCC2)c(S(=O)(=O)Nc2ccc(Cl)cc2)c1`, the result was inactive.
Turning to `C[C@@H]1CN([C@H](C)CO)C(=O)c2cc(NC(=O)Nc3cccc4ccccc34)ccc2O[C@@H]1CN(C)C(=O)Nc1ccccc1`, the result was inactive.
Turning to `COc1ccc2c3c([nH]c2c1)[C@H](CO)N(C(C)=O)CC31CCN(C(=O)CN2CCOCC2)CC1`, the outcome was inactive.
For `O=C(C[C@H]1C=C[C@@H](NC(=O)C2CCC2)[C@H](CO)O1)NCCCN1CCOCC1`, the call was inactive.
As for `CCOc1cccc2sc(Nc3nc4ccc(NC(C)=O)cc4s3)nc12`, the compound was called inactive.
In the case of `O=C(c1ccc(CSc2nc3ccncc3[nH]2)cc1)N1CCN(c2cccc(Cl)c2)CC1` it was “inactive”.
Take `COCC(=O)N[C@@H]1CC[C@@H](CC(=O)NCc2ccccc2OC)O[C@@H]1CO`: the compound was called inactive.
With `CCCCOc1cc(NCc2ccccc2)c2ncn(C(C)C)c2c1`, the compound was classed as inactive.
`OC[C@H]1[C@@H](c2ccc(-c3ccc(F)cc3)cc2)[C@@H]2CN(Cc3ccccn3)CCCCN12`: the result was inactive.
As for `C[C@@H]1CN([C@H](C)CO)C(=O)c2c(c3ccccc3n2C)-c2ccccc2CO[C@H]1CN(C)S(=O)(=O)c1cn(C)cn1`, the entry is “inactive”.
As for `Cc1ccc(S(=O)(=O)N(C)C[C@H]2Oc3cc(Br)ccc3S(=O)(=O)N([C@H](C)CO)C[C@H]2C)cc1`, the call was inactive.
`COc1ccc2cc(C#N)c(Nc3cccc(F)c3)nc2c1`: the compound was called inactive.
In the case of `O=[N+]([O-])c1ccc(-c2cnc(SC(c3ccccc3)c3ccccc3)[nH]2)cc1` it was “inactive”; in that of `CO[C@H]1CN(C)C(=O)c2ccc(NC(=O)c3ccc(-c4ccccc4)cc3)cc2OC[C@@H](C)NC[C@@H]1C`, “inactive”.
In the case of `N#C[C@H]1[C@@H](c2ccc(C3=CCCCC3)cc2)[C@H](CO)N1C(=O)c1ccccn1` it was “inactive”; in that of `Cc1ccc(-n2cc(CN(C)Cc3nccn3C)c(-c3cccc(C)c3)n2)cc1`, “inactive”; in that of `CC(=O)Nc1cccc(-c2ccnc3c2CC(C(=O)NCc2cccnc2)O3)c1` (stereo not drawn), “inactive”.
Take `C[C@@H]1CN([C@H](C)CO)C(=O)c2cc(C#CCN(C)C)cnc2O[C@@H]1CN(C)C(=O)CN1CCOCC1`: the call was inactive.
In the case of `COc1ccc(-c2nc(N)n(C(=O)c3cccs3)n2)cc1` it was “inactive”; in that of `COc1cccc(-c2ccc(C3[C@@H]4CN(C(=O)C5CC5)C[C@H]3N4)cc2)c1` (stereo partly drawn), “inactive”.
`N#C[C@@H]1[C@H](c2ccc(C#CC3CCCCC3)cc2)[C@@H](CO)N1C(=O)c1cccc(F)c1`: the outcome was inactive.
As for `O=C(Cn1ncc(Cl)c(Cl)c1=O)N1CCOCC1`, the outcome was inactive.
In the case of `CO[C@@H]1CN(C)C(=O)c2ccc(NC(=O)C3CC3)cc2OC[C@@H](C)NC[C@@H]1C` it was “inactive”; in that of `C[C@H](CO)N1C[C@H](C)[C@@H](CN(C)S(=O)(=O)c2cccs2)Oc2c(cccc2N(C)C)C1=O`, “inactive”; in that of `Cc1ccc(NC(=O)c2ncn(CC(=O)NCc3ccc4[nH]ccc4c3)n2)cc1C`, “inactive”.
For the compound `CC(=O)c1ccc(S(=O)(=O)N2CCC(NC(=O)Nc3cccc(F)c3)CC2)cc1`, the outcome was inactive.
In the case of `Cc1noc2ncnc(Sc3ccc(Br)cc3)c12`, the result was inactive.
On to `C[C@H]1CN([C@@H](C)CO)C(=O)c2cc(C#CCc3ccccc3)cnc2O[C@H]1CN(C)Cc1ccccc1`, for which the compound was classed as inactive.
As for `Cc1ccc(S(=O)(=O)N2[C@@H](CO)CO[C@H]2CC(=O)OCc2ccccc2)cc1`, the compound was called inactive.
As to `O=C(CSc1ncnc2[nH]ncc12)Nc1nc(-c2ccc(F)c(F)c2)cs1`, the call was inactive.
With `COc1ccccc1N1CCN(C(=O)c2sc3nc(-c4ccc(F)cc4)cn3c2C)CC1`, the compound was classed as inactive.
In the case of `CCOC(=O)C(C)N1c2cccc3cccc(c23)S1(=O)=O` (stereo not drawn) it was “inactive”.
Regarding `C[C@H]1CN([C@@H](C)CO)C(=O)Cc2cc(NC(=O)Nc3ccc(F)cc3)ccc2O[C@H]1CN(C)CC1CCCCC1`, the result was inactive.
In the case of `COc1ccccc1CN(C)C[C@@H]1OCc2cnnn2CCCC(=O)N([C@H](C)CO)C[C@H]1C` it was “inactive”; in that of `Cn1nnnc1Sc1ncnc2scc(-c3ccccc3C(F)(F)F)c12`, “inactive”.
